This is an account of results in publication PMC7862700, “An all-to-all approach to the identification of sequence-specific readers for epigenetic DNA modifications on cytosine”.

What all share (test): DAPPL (digital affinity profiling via proximity ligation, sequencing); 10 mM Tris-HCl pH 7.5, 50 mM NaCl, 1 mM DTT, 4% glycerol, room temperature, 30 min; GST-TFs on glutathione beads, 16-mer random dsDNA library, 0.1% formaldehyde crosslink after washing; high values mean tight binding
What all share (settings): protein: recombinant; tags: N-terminal GST; dsDNA, one strand shown

One assay addresses T1, FLI1 (Homo sapiens, UniProt Q01543 1-452).
T1 sequence: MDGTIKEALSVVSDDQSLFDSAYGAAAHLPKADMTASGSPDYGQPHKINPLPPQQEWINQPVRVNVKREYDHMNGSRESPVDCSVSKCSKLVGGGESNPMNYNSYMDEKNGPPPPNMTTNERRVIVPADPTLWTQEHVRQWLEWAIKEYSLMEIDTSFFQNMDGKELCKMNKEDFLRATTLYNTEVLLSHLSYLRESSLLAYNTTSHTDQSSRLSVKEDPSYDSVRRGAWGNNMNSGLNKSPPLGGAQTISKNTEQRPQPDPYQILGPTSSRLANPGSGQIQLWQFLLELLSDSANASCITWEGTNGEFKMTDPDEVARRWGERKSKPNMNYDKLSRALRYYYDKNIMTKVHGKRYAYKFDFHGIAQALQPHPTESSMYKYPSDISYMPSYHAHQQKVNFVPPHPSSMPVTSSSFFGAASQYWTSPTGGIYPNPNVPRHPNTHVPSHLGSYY
The method in brief: (§1)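 Each value of binding signal is a hexamer's read frequency for a factor divided by the same hexamer's frequency in the tag-only sample. Barcoded, bead-captured GST fusions of human transcription factors made in yeast were pooled with that sample and incubated with 200 nmole of a random double-stranded 16-mer DNA library in Tris/NaCl/DTT/glycerol buffer at room temperature for 30 min. Washing, 0.1% formaldehyde crosslinking, proximity ligation, PCR and Illumina NextSeq500 sequencing followed.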

A further assay has as its target T2, ELK1 (Homo sapiens, UniProt P19419 1-428).
T2 sequence: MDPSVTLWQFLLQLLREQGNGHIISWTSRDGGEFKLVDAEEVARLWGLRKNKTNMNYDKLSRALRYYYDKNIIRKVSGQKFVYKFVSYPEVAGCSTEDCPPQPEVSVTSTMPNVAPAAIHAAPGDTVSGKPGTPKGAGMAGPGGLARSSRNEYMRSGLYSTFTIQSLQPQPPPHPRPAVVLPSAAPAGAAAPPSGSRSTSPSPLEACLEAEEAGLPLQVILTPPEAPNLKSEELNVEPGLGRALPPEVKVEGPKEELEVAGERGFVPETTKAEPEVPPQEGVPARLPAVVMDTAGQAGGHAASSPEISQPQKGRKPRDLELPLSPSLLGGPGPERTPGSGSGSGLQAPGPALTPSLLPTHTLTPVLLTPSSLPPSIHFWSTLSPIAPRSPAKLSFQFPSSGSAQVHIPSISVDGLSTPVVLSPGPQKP
The method in brief: as §1

The target of another assay is T3, GABPA (Homo sapiens, UniProt Q06546 1-454).
T3 sequence: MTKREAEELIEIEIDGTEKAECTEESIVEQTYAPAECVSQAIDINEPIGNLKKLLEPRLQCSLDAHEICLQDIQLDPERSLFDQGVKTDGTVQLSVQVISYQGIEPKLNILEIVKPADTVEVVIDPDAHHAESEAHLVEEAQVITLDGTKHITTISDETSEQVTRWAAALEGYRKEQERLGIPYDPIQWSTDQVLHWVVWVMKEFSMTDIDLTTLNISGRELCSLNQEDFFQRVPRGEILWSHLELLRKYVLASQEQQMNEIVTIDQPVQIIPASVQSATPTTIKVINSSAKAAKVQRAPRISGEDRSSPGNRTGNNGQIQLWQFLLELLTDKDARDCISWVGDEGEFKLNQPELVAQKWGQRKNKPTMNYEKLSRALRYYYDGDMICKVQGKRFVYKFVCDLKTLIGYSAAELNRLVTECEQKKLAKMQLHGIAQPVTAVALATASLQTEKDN
The method in brief:
as §1

The target of another assay is T4, ERG (Homo sapiens, UniProt P11308 1-479).
T4 sequence: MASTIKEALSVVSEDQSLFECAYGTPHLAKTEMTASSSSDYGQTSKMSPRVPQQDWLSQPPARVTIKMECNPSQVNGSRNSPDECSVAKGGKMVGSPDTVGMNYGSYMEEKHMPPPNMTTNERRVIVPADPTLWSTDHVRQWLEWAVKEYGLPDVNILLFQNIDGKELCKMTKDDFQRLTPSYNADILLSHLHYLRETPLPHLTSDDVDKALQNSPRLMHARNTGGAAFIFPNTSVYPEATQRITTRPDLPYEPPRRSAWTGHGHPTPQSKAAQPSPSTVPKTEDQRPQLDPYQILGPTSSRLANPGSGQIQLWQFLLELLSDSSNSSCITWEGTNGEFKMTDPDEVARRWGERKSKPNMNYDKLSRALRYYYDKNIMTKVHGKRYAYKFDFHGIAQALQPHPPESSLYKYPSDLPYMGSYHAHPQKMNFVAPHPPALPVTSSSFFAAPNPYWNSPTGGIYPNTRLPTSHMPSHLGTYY
The method in brief: as §1

The next assay deals with ELF1 (Homo sapiens, UniProt P32519 1-619). The method in brief: as §1
ELF1, sequence (P32519 whole entry): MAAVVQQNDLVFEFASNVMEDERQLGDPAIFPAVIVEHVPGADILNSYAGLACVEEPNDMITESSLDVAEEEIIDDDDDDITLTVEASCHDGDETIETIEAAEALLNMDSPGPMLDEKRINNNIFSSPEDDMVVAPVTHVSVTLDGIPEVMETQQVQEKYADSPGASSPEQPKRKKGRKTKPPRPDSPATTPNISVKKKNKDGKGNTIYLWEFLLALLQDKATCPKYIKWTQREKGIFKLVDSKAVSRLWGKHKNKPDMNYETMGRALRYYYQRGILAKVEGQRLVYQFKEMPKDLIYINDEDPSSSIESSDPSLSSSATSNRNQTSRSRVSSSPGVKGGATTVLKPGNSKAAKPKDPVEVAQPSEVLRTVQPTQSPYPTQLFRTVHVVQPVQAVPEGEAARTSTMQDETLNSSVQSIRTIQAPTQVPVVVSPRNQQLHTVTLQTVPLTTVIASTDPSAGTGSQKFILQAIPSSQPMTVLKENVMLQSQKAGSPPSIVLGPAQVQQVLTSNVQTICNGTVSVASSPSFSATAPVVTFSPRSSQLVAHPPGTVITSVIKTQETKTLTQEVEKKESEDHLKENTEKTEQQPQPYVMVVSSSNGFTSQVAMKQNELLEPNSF
In the next assay the target is SPI1 (Homo sapiens, UniProt P17947 1-270). The method in brief:
as §1

The target in the next assay is T5, ELK3 (Homo sapiens, UniProt P41970 1-407).
T5 sequence: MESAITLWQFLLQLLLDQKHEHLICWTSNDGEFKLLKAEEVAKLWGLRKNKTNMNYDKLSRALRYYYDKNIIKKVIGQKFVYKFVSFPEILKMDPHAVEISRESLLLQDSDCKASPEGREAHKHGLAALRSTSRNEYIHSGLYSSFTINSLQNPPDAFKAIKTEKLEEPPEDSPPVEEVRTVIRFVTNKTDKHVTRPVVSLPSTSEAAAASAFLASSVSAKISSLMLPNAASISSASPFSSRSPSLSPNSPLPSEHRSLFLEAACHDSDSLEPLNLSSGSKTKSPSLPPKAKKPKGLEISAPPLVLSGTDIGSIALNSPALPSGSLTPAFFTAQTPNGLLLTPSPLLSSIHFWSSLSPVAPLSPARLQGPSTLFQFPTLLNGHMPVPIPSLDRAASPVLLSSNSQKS
The method in brief: as §1

In a further assay the target is T6, EHF (Homo sapiens, UniProt Q9NZC4 1-300).
T6 sequence: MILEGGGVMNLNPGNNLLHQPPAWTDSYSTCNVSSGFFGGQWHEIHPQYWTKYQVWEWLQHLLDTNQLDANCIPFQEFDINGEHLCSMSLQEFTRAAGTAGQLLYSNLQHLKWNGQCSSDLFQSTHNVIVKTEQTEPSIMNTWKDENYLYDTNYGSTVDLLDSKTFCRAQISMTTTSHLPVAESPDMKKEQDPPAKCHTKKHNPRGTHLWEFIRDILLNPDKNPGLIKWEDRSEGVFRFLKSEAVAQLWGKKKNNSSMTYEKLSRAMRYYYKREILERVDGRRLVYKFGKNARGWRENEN
The method in brief: as §1

The target of a further assay is SPIB (Homo sapiens, UniProt Q01892 1-262). In a few lines:
as §1

SPIB, sequence (Q01892 whole entry): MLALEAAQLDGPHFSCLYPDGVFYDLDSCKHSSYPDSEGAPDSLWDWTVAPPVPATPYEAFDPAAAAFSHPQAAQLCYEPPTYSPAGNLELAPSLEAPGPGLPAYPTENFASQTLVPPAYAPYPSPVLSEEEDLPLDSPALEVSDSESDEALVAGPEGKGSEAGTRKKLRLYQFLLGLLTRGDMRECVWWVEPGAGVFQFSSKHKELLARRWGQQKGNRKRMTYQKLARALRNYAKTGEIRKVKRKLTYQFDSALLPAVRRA

Turning to AGACCT, the binding signal was 1.01 fold enrichment (6-mer frequency, TF over GST control) in the assay with FLI1; 1.04 fold enrichment (6-mer frequency, TF over GST control) with ELK1; 1.02 fold enrichment (6-mer frequency, TF over GST control) with GABPA; 1 fold enrichment (6-mer frequency, TF over GST control) with ERG; 1.05 fold enrichment (6-mer frequency, TF over GST control) in the assay with ELF1; 1.06 fold enrichment (6-mer frequency, TF over GST control) in the assay with SPI1. Also, the binding signal with ELK3 was 1.01 fold enrichment (6-mer frequency, TF over GST control).
With TAGCGG, the binding signal was 1.14 fold enrichment (6-mer frequency, TF over GST control) in the assay with FLI1; 1.1 fold enrichment (6-mer frequency, TF over GST control) in the assay with ELK1; 1.06 fold enrichment (6-mer frequency, TF over GST control) with GABPA; 1.16 fold enrichment (6-mer frequency, TF over GST control) with ERG; 1.24 fold enrichment (6-mer frequency, TF over GST control) with EHF; 1.23 fold enrichment (6-mer frequency, TF over GST control) in the assay with SPI1. Moreover, the binding signal was 1.17 fold enrichment (6-mer frequency, TF over GST control) with SPIB and 1.08 fold enrichment (6-mer frequency, TF over GST control) with ELK3.
Take GAACCA: the binding signal with FLI1 is 1.02 fold enrichment (6-mer frequency, TF over GST control); in the assay with ELK1, 1.05 fold enrichment (6-mer frequency, TF over GST control); with GABPA, 1.05 fold enrichment (6-mer frequency, TF over GST control); in the assay with ELF1 it was 1.05 fold enrichment (6-mer frequency, TF over GST control); with EHF, 1.08 fold enrichment (6-mer frequency, TF over GST control).
Turning to AGTTCT, the binding signal with FLI1 is 1.02 fold enrichment (6-mer frequency, TF over GST control); in the assay with ELK1, 1.15 fold enrichment (6-mer frequency, TF over GST control); in the assay with GABPA, 1.11 fold enrichment (6-mer frequency, TF over GST control); with ERG, 1.11 fold enrichment (6-mer frequency, TF over GST control); in the assay with ELF1, 1.04 fold enrichment (6-mer frequency, TF over GST control); with SPI1 it was 1.14 fold enrichment (6-mer frequency, TF over GST control). Further, the binding signal with SPIB is 1.2 fold enrichment (6-mer frequency, TF over GST control); in the assay with ELK3, 1.11 fold enrichment (6-mer frequency, TF over GST control).
As to ATAGGT, the binding signal was 1.08 fold enrichment (6-mer frequency, TF over GST control) with FLI1; 1.01 fold enrichment (6-mer frequency, TF over GST control) with ELK1; 1.01 fold enrichment (6-mer frequency, TF over GST control) in the assay with ERG; 1.04 fold enrichment (6-mer frequency, TF over GST control) with EHF; 1.01 fold enrichment (6-mer frequency, TF over GST control) with SPI1; 1.04 fold enrichment (6-mer frequency, TF over GST control) in the assay with SPIB.
Consider TAGTGC, for which the binding signal was 1.05 fold enrichment (6-mer frequency, TF over GST control) with FLI1; 1.02 fold enrichment (6-mer frequency, TF over GST control) with ELK1; 1.12 fold enrichment (6-mer frequency, TF over GST control) in the assay with GABPA; 1.1 fold enrichment (6-mer frequency, TF over GST control) with ELF1; 1.05 fold enrichment (6-mer frequency, TF over GST control) with SPI1; 1.03 fold enrichment (6-mer frequency, TF over GST control) with SPIB. Further, the binding signal in the assay with ELK3 is 1.07 fold enrichment (6-mer frequency, TF over GST control).
Turning to TAGCGA, the binding signal was 1.1 fold enrichment (6-mer frequency, TF over GST control) with FLI1; 1.01 fold enrichment (6-mer frequency, TF over GST control) with ELK1; 1.18 fold enrichment (6-mer frequency, TF over GST control) with GABPA; 1.03 fold enrichment (6-mer frequency, TF over GST control) with ELF1; 1.03 fold enrichment (6-mer frequency, TF over GST control) in the assay with EHF; 1.08 fold enrichment (6-mer frequency, TF over GST control) in the assay with ELK3.
Consider TTCGCG, for which the binding signal with FLI1 is 1.13 fold enrichment (6-mer frequency, TF over GST control); with ELK1 it was 1.07 fold enrichment (6-mer frequency, TF over GST control); with ERG, 1.08 fold enrichment (6-mer frequency, TF over GST control); with ELF1, 1.14 fold enrichment (6-mer frequency, TF over GST control); with EHF it was 1.21 fold enrichment (6-mer frequency, TF over GST control); in the assay with SPI1, 1.18 fold enrichment (6-mer frequency, TF over GST control). For the same sequence, the binding signal with SPIB was 1.14 fold enrichment (6-mer frequency, TF over GST control); with ELK3, 1.15 fold enrichment (6-mer frequency, TF over GST control).
ACACCA: the binding signal with FLI1 was 1.01 fold enrichment (6-mer frequency, TF over GST control); with ELK1, 1.15 fold enrichment (6-mer frequency, TF over GST control); with ERG, 1.01 fold enrichment (6-mer frequency, TF over GST control); with ELF1 it was 1.05 fold enrichment (6-mer frequency, TF over GST control); in the assay with EHF it was 1.04 fold enrichment (6-mer frequency, TF over GST control).
Take CCGAAG: the binding signal in the assay with FLI1 is 1.12 fold enrichment (6-mer frequency, TF over GST control); with ELK1, 1.09 fold enrichment (6-mer frequency, TF over GST control); in the assay with GABPA, 1.12 fold enrichment (6-mer frequency, TF over GST control); in the assay with ELF1, 1 fold enrichment (6-mer frequency, TF over GST control); in the assay with EHF, 1.03 fold enrichment (6-mer frequency, TF over GST control); in the assay with SPIB, 1.04 fold enrichment (6-mer frequency, TF over GST control). The binding signal in the assay with ELK3 was 1.03 fold enrichment (6-mer frequency, TF over GST control).
For CAGAAT, the binding signal is 1 fold enrichment (6-mer frequency, TF over GST control) with FLI1; 1.01 fold enrichment (6-mer frequency, TF over GST control) with ELK1; 1.02 fold enrichment (6-mer frequency, TF over GST control) with GABPA; 1.03 fold enrichment (6-mer frequency, TF over GST control) with ELF1; 1.05 fold enrichment (6-mer frequency, TF over GST control) with EHF; 1.05 fold enrichment (6-mer frequency, TF over GST control) in the assay with SPIB. In the assay with ELK3, the binding signal was 1.01 fold enrichment (6-mer frequency, TF over GST control).
For GAATTA, the binding signal with FLI1 was 1.09 fold enrichment (6-mer frequency, TF over GST control); with ELK1, 1.05 fold enrichment (6-mer frequency, TF over GST control); with ERG, 1.01 fold enrichment (6-mer frequency, TF over GST control); in the assay with ELF1, 1.04 fold enrichment (6-mer frequency, TF over GST control); with EHF, 1.12 fold enrichment (6-mer frequency, TF over GST control); with SPI1 it was 1.07 fold enrichment (6-mer frequency, TF over GST control). Also, the binding signal with SPIB is 1.02 fold enrichment (6-mer frequency, TF over GST control); in the assay with ELK3 it was 1.12 fold enrichment (6-mer frequency, TF over GST control).
